According to PubChem BioAssay (NCI):
This is part of a sample that, as a whole, favours compounds with a hit. Of some 83,000 tested, about 20% had one in any assay.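 Step 1: grow cells in 96-well plates. Step 2: add test compound at a single concentration. Step 3: incubate 48 h. Step 4: record percent growth.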 Active and inactive are the calls of the source. Rule for the calls: active = growth percent below 10; inactive = the rest.

How the values were obtained:
Assay in all cases: NCI-60 one-dose screen, 48 h (100 = growth as untreated, 0 = no growth, -100 = all killed)
Details in all cases: 10 µM unless noted
SR leukemia = tested on: SR leukemia
RPMI-8226 leukemia = tested on: RPMI-8226 leukemia
OVCAR-8 ovarian = tested on: OVCAR-8 ovarian
OVCAR-5 ovarian = tested on: OVCAR-5 ovarian
OVCAR-4 ovarian = tested on: OVCAR-4 ovarian
SK-OV-3 ovarian = tested on: SK-OV-3 ovarian
IGROV1 ovarian = tested on: IGROV1 ovarian
OVCAR-3 ovarian = tested on: OVCAR-3 ovarian
HS 578T breast = tested on: HS 578T breast
NCI/ADR-RES ovarian = tested on: NCI/ADR-RES ovarian
T-47D breast = tested on: T-47D breast
BT-549 breast = tested on: BT-549 breast
MDA-MB-435 melanoma = tested on: MDA-MB-435 melanoma
SW-620 colon = tested on: SW-620 colon
MCF7 breast = tested on: MCF7 breast
HCT-116 colon = tested on: HCT-116 colon
HCC-2998 colon = tested on: HCC-2998 colon
KM12 colon = tested on: KM12 colon

Measured: growth

C=C1C(=O)O[C@H]2[C@H]1CC/C(Cn1cc(-c3ccc(N)cc3)nn1)=C\CC[C@@]1(C)O[C@@H]21
active: SR leukemia 7.69% | RPMI-8226 leukemia -8.22% | OVCAR-8 ovarian -5.97% | OVCAR-3 ovarian -30.7% | T-47D breast -40.4% | BT-549 breast -43.3% | MDA-MB-435 melanoma -7.57% | SW-620 colon -44.8% | MCF7 breast 2.62% | HCT-116 colon -56%
inactive: OVCAR-5 ovarian 38.4% | OVCAR-4 ovarian 13.6% | SK-OV-3 ovarian 83.8% | IGROV1 ovarian 18.4% | HS 578T breast 62.4% | NCI/ADR-RES ovarian 69.8% | HCC-2998 colon 50.8% | KM12 colon 51.5%

COc1ccc(Cn2c(SC)nc(=O)n(Cc3ccc(Cl)cc3)c2=O)cc1
inactive: SR leukemia 84.4% | RPMI-8226 leukemia 92.8% | OVCAR-8 ovarian 96% | OVCAR-5 ovarian 92.1% | OVCAR-4 ovarian 98% | SK-OV-3 ovarian 106% | IGROV1 ovarian 102% | OVCAR-3 ovarian 102% | HS 578T breast 94% | NCI/ADR-RES ovarian 95.4% | T-47D breast 81.8% | BT-549 breast 97% | MDA-MB-435 melanoma 111% | SW-620 colon 103% | MCF7 breast 92% | HCT-116 colon 93.9% | HCC-2998 colon 103% | KM12 colon 97.5%

CCCCCCCCCCC/C=C\C[C@H](O)C/C=C1/C(=O)C=C[C@@H]1C/C=C\CCCC(=O)OC
inactive: OVCAR-5 ovarian 21.9% | SK-OV-3 ovarian 26.8% | HS 578T breast 18% | MCF7 breast 10.8%
active: SR leukemia 6.46% | RPMI-8226 leukemia -10.2% | OVCAR-8 ovarian 7.18% | OVCAR-4 ovarian -1.25% | IGROV1 ovarian -15.9% | OVCAR-3 ovarian -46.2% | NCI/ADR-RES ovarian 9.04% | T-47D breast -8.92% | BT-549 breast -14.2% | MDA-MB-435 melanoma -14.5% | SW-620 colon 3.33% | HCT-116 colon -32% | HCC-2998 colon -46.5% | KM12 colon -48.5%

Nc1ccc(S(=O)(=O)c2ccc(Cl)cc2)cc1
inactive: SR leukemia 112% | RPMI-8226 leukemia 101% | OVCAR-8 ovarian 107% | OVCAR-5 ovarian 90.1% | OVCAR-4 ovarian 110% | SK-OV-3 ovarian 109% | IGROV1 ovarian 97.3% | OVCAR-3 ovarian 98.8% | HS 578T breast 96% | NCI/ADR-RES ovarian 95.2% | T-47D breast 104% | BT-549 breast 97.2% | MDA-MB-435 melanoma 121% | SW-620 colon 94.1% | MCF7 breast 99.3% | HCT-116 colon 97.2% | HCC-2998 colon 102% | KM12 colon 93.4%

Clc1nc2ccccc2nc1CI
active: SR leukemia 8.99%
inactive: RPMI-8226 leukemia 77.6% | OVCAR-8 ovarian 90.4% | OVCAR-5 ovarian 109% | OVCAR-4 ovarian 94.3% | SK-OV-3 ovarian 104% | IGROV1 ovarian 72.7% | OVCAR-3 ovarian 123% | HS 578T breast 115% | NCI/ADR-RES ovarian 98.9% | T-47D breast 108% | BT-549 breast 92% | MDA-MB-435 melanoma 89.2% | SW-620 colon 36.3% | MCF7 breast 91.1% | HCT-116 colon 23% | HCC-2998 colon 117% | KM12 colon 104%

CC(C)(C)OC(=O)N1C/C(=C\c2cccs2)C(=O)/C(=C/c2cccs2)C1
inactive: SR leukemia 55.5% | RPMI-8226 leukemia 55.4% | OVCAR-8 ovarian 87.8% | OVCAR-5 ovarian 109% | OVCAR-4 ovarian 82.2% | SK-OV-3 ovarian 90.1% | IGROV1 ovarian 83% | OVCAR-3 ovarian 104% | HS 578T breast 93.3% | NCI/ADR-RES ovarian 96.3% | T-47D breast 82.5% | BT-549 breast 97.6% | MDA-MB-435 melanoma 99.7% | SW-620 colon 84.5% | MCF7 breast 39.1% | HCT-116 colon 63.5% | HCC-2998 colon 106% | KM12 colon 97.2%

ClC1=C(Cl)C(Cl)=C(Cl)C1=Cc1ccc(Cl)cc1Cl
active: SR leukemia 2.92% | RPMI-8226 leukemia -10.7% | OVCAR-8 ovarian 2.92% | OVCAR-5 ovarian 8.75% | OVCAR-4 ovarian 5.94% | IGROV1 ovarian 7.32% | OVCAR-3 ovarian -83.7% | NCI/ADR-RES ovarian -34.8% | T-47D breast -0.12% | BT-549 breast -26.3% | MDA-MB-435 melanoma -52.4% | SW-620 colon -43.9% | MCF7 breast 4.25% | HCT-116 colon -55.5% | HCC-2998 colon -89.7% | KM12 colon -78.9%
inactive: SK-OV-3 ovarian 38.5% | HS 578T breast 11.6%

O=C1OC(c2ccccc2)=N/C1=C\c1ccc([N+](=O)[O-])cc1
inactive: SR leukemia 97.3% | RPMI-8226 leukemia 102% | OVCAR-8 ovarian 111% | OVCAR-5 ovarian 92.8% | OVCAR-4 ovarian 114% | SK-OV-3 ovarian 109% | IGROV1 ovarian 100% | OVCAR-3 ovarian 106% | HS 578T breast 82.6% | NCI/ADR-RES ovarian 104% | T-47D breast 106% | BT-549 breast 101% | MDA-MB-435 melanoma 106% | SW-620 colon 92.4% | MCF7 breast 103% | HCT-116 colon 97.8% | KM12 colon 94.5%

O=C(Nc1ccc(Cl)cc1)c1cc(-c2ccc(F)cc2)c2sc(=O)[nH]c2n1
active: OVCAR-4 ovarian -0.62% | SK-OV-3 ovarian 0.427% | NCI/ADR-RES ovarian 3.43% | T-47D breast 3.75% | BT-549 breast -13.1% | MDA-MB-435 melanoma 8.39% | MCF7 breast 4.61% | HCT-116 colon 3.3% | KM12 colon 6.83%
inactive: SR leukemia 16.6% | RPMI-8226 leukemia 10.9% | OVCAR-8 ovarian 13% | OVCAR-5 ovarian 72.2% | IGROV1 ovarian 29.3% | OVCAR-3 ovarian 14% | HS 578T breast 29.4% | SW-620 colon 14.5% | HCC-2998 colon 22%

COc1cc(-c2csc(NC(=O)Nc3ccc(Cl)cc3Cl)n2)cc(OC)c1OC
active: NCI/ADR-RES ovarian 9.75% | MDA-MB-435 melanoma -7.76%
inactive: SR leukemia 23.1% | RPMI-8226 leukemia 30% | OVCAR-8 ovarian 45.4% | OVCAR-5 ovarian 75.8% | OVCAR-4 ovarian 55.5% | SK-OV-3 ovarian 55.5% | IGROV1 ovarian 51.7% | OVCAR-3 ovarian 20.5% | HS 578T breast 34.5% | T-47D breast 26.6% | BT-549 breast 38.3% | SW-620 colon 28.8% | MCF7 breast 11.8% | HCT-116 colon 19.3% | HCC-2998 colon 60.1% | KM12 colon 24.6%

Nc1nc(-c2cc3ccccc3o2)cc(=O)c(=O)[nH]1
inactive: SR leukemia 90.9% | RPMI-8226 leukemia 95.7% | OVCAR-8 ovarian 107% | OVCAR-5 ovarian 105% | OVCAR-4 ovarian 102% | SK-OV-3 ovarian 96.7% | IGROV1 ovarian 100% | OVCAR-3 ovarian 102% | HS 578T breast 88.2% | NCI/ADR-RES ovarian 109% | T-47D breast 104% | BT-549 breast 106% | MDA-MB-435 melanoma 105% | SW-620 colon 102% | MCF7 breast 91% | HCT-116 colon 110% | KM12 colon 105%

COc1ccc(-c2nc3sccn3c2-c2ccnc(NCCCNS(=O)(=O)c3ccc(C)cc3)n2)cc1
active: T-47D breast -6.34%
inactive: SR leukemia 33.1% | RPMI-8226 leukemia 23.2% | OVCAR-8 ovarian 25% | OVCAR-5 ovarian 93.4% | OVCAR-4 ovarian 42.9% | SK-OV-3 ovarian 56.1% | IGROV1 ovarian 33.9% | OVCAR-3 ovarian 45.4% | HS 578T breast 66.2% | NCI/ADR-RES ovarian 20.8% | BT-549 breast 42.5% | MDA-MB-435 melanoma 23.4% | SW-620 colon 38.6% | MCF7 breast 34.3% | HCT-116 colon 25% | HCC-2998 colon 25.9% | KM12 colon 20.6%

COc1ccccc1OCC(=O)Nc1sc2c(c1C(N)=O)CCC2
active: IGROV1 ovarian -10.4%
inactive: SR leukemia 65.2% | RPMI-8226 leukemia 66.2% | OVCAR-8 ovarian 76.9% | OVCAR-5 ovarian 107% | OVCAR-4 ovarian 83.2% | SK-OV-3 ovarian 69.9% | OVCAR-3 ovarian 92.1% | HS 578T breast 55.5% | NCI/ADR-RES ovarian 79.1% | T-47D breast 62.5% | BT-549 breast 85.6% | MDA-MB-435 melanoma 78.9% | SW-620 colon 64.5% | MCF7 breast 27.8% | HCT-116 colon 63.1% | HCC-2998 colon 58.8% | KM12 colon 105%

O=Nc1c(-c2c(O)[nH]c3ccc([N+](=O)[O-])cc23)[nH]c2ccc(O)cc12
active: SR leukemia 0.378% | RPMI-8226 leukemia -7.92% | OVCAR-8 ovarian 7.71% | SK-OV-3 ovarian -9.52% | IGROV1 ovarian 6.36% | OVCAR-3 ovarian 4.31% | HS 578T breast 1.21% | BT-549 breast 4.59% | MDA-MB-435 melanoma 9.35% | SW-620 colon 3.18% | MCF7 breast 2.75% | HCT-116 colon 2.29% | HCC-2998 colon 8.93% | KM12 colon -33%
inactive: OVCAR-5 ovarian 110% | OVCAR-4 ovarian 19.7% | NCI/ADR-RES ovarian 42% | T-47D breast 16.8%

CCCCCCCN(CCCCCCC)C(=N)c1ccc(OC)c2ccccc12
active: SR leukemia -48.6% | RPMI-8226 leukemia -48.8% | OVCAR-8 ovarian -66.3% | OVCAR-5 ovarian -82.4% | OVCAR-4 ovarian -98% | SK-OV-3 ovarian -68.2% | IGROV1 ovarian -73.5% | OVCAR-3 ovarian -94.6% | HS 578T breast -60.6% | NCI/ADR-RES ovarian -75.7% | T-47D breast -72.9% | BT-549 breast -7.55% | MDA-MB-435 melanoma -98.7% | SW-620 colon -89.1% | MCF7 breast -74.4% | HCT-116 colon -86.7% | HCC-2998 colon -92.5% | KM12 colon -84.3%

C/C(=C\c1csc(C)n1)[C@@H]1C[C@@H]2O[C@]2(C)CCC[C@H](C)[C@H](O)[C@@H](C)C(=O)C(C)(C)[C@@H](O)CC(=O)N1
active: SR leukemia -39.1% | RPMI-8226 leukemia -45.3% | OVCAR-8 ovarian -74% | OVCAR-5 ovarian -6.81% | SK-OV-3 ovarian -8.54% | IGROV1 ovarian -85.5% | OVCAR-3 ovarian -100% | HS 578T breast -61.7% | NCI/ADR-RES ovarian -70.2% | T-47D breast -21.8% | BT-549 breast -45.3% | MDA-MB-435 melanoma -79.7% | SW-620 colon -98.6% | MCF7 breast -82.1% | HCT-116 colon -79.1% | KM12 colon -99.2%
inactive: OVCAR-4 ovarian 14.8%

COc1ccc(C(=O)/C=C/c2cccc([N+](=O)[O-])c2)c(OC)c1
inactive: OVCAR-8 ovarian 18.2% | OVCAR-5 ovarian 41.9% | OVCAR-4 ovarian 26.6% | SK-OV-3 ovarian 77% | OVCAR-3 ovarian 18.6% | HS 578T breast 74.6% | NCI/ADR-RES ovarian 11.2% | T-47D breast 26.6% | MDA-MB-435 melanoma 15.2% | HCC-2998 colon 36.6% | KM12 colon 13.2%
active: SR leukemia 4.78% | RPMI-8226 leukemia -16.8% | IGROV1 ovarian 7% | BT-549 breast 4.85% | SW-620 colon -67.4% | MCF7 breast 7.98% | HCT-116 colon -80.1%
